Experimental data published in PubChem BioAssay (EPA / NIEHS).
The source made the active and inactive calls. Rule for the calls: active = hit-call score of the fitted dose curve at least 0.9, where 1 is the maximum; inactive = score below 0.9.

What was measured:
Conditions in all cases: mRNA level, 48 h; actives raise or lower the signal
[1] = read-out: Lipase C (LIPC), LIPC (gene 3990); test: LTEA_HepaRG_LIPC: Life Technologies and Expression Analysis (LTEA) Assay for Lipase C (LIPC) using HepaRG (AID 2283514)
Method in brief: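 HepaRG cells, 48 h after plating, treated in duplicate for 48 h in serum-free induction medium over 8 half-log concentrations from 100 uM, 0.5% DMSO. LIPC mRNA by TaqMan qRT-PCR normalized to ACTB/GAPDH/POLR2A; bidirectional fit versus DMSO.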

[2] = read-out: Lipoprotein lipase (LPL), LPL (gene 4023); test: LTEA_HepaRG_LPL: Life Technologies and Expression Analysis (LTEA) Assay for Lipoprotein lipase (LPL) using HepaRG (AID 2283515)
Method in brief: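 Differentiated HepaRG cells, plated 48 h, then exposed 48 h in serum-free induction medium to 8 concentrations (top 100 uM, half-log steps) in 0.5% DMSO, duplicate. LPL mRNA measured by qRT-PCR, normalized to ACTB, GAPDH and POLR2A.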

[3] = read-out: MicroRNA 122 (MIR122), gene 406906; test: LTEA_HepaRG_MIR122: Life Technologies and Expression Analysis (LTEA) Assay for MicroRNA 122 (MIR122) using HepaRG (AID 2283516); note: the transcript read is the microRNA miR-122
Method in brief: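 HepaRG, 48 h exposure, 8-pt half-log from 100 uM, 0.5% DMSO; TaqMan qRT-PCR; bidirectional fit vs DMSO.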

[4] = read-out: matrix metalloproteinase-10 (MMP10), MMP10 (gene 4319); test: LTEA_HepaRG_MMP10: Life Technologies and Expression Analysis (LTEA) Assay for matrix metalloproteinase-10 (MMP10) using HepaRG (AID 2283517)
Method in brief: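 Differentiated HepaRG cells in serum-free induction medium exposed 48 h in duplicate to 8-point half-log series up to 100 uM in 0.5% DMSO. mRNA quantified by qRT-PCR, normalised to ACTB, GAPDH, POLR2A; bidirectional fit versus DMSO.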

[5] = read-out: MYC, MYC (gene 4609); test: LTEA_HepaRG_MYC: Life Technologies and Expression Analysis (LTEA) Assay for MYC using HepaRG (AID 2283518)
Method in brief: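 Cells are thawed, plated and cultured 48 h, then treated for 48 h with test chemicals (eight half-log concentrations from 100 uM, 0.5% DMSO vehicle). RNA is isolated and MYC expression quantified by qRT-PCR against three housekeeping genes.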

[6] = read-out: matrix metalloproteinase-3 (MMP3), MMP3 (gene 4314); test: LTEA_HepaRG_MMP3: Life Technologies and Expression Analysis (LTEA) Assay for matrix metalloproteinase-3 (MMP3) using HepaRG (AID 2283519)
Method in brief: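 HepaRG cells (~100,000/well) in serum-free induction medium were dosed in duplicate for 48 h with an 8-point half-log series from 100 uM, 0.5% DMSO. MMP3 mRNA was quantified by Fluidigm TaqMan qRT-PCR, normalized to three housekeeping genes.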

[7] = read-out: Paternally Expressed 10 (PEG10), PEG10 (gene 23089); test: LTEA_HepaRG_PEG10: Life Technologies and Expression Analysis (LTEA) Assay for Paternally Expressed 10 (PEG10) using HepaRG (AID 2283520);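 for AC50: PEG10 transcript by qRT-PCR normalised to ACTB GAPDH and POLR2A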
Method in brief: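 Chemicals tested on HepaRG cells for 48 h, highest concentration 100 uM. PEG10 expression assessed by qRT-PCR relative to DMSO control.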

[8] = read-out: Nuclear factor NF-kappa-B p105 subunit (Homo sapiens) (UniProt P19838); test: LTEA_HepaRG_NFKB1: Life Technologies and Expression Analysis (LTEA) Assay for Nuclear Factor Kappa B Subunit 1 (NFKB1) using HepaRG (AID 2283521);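 note: TaqMan qRT-PCR transcript normalised to ACTB GAPDH and POLR2A housekeeping genes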
Method in brief: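 Differentiated human HepaRG cells in serum-free induction medium with 0.5% DMSO were exposed for 48 h to eight half-log concentrations, top 100 uM, in duplicate. NFKB1 mRNA measured by Fluidigm TaqMan qRT-PCR, normalised to ACTB, GAPDH and POLR2A; bidirectional fit versus DMSO.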

[9] = read-out: Protein phosphatase 2A (PPP2R4), PTPA (gene 5524); test: LTEA_HepaRG_PPP2R4: Life Technologies and Expression Analysis (LTEA) Assay for Protein phosphatase 2A (PPP2R4) using HepaRG (AID 2283522)
Method in brief: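 Gene-expression endpoint in HepaRG hepatic cells: 48 h treatment across eight half-log concentrations up to 100 uM in 0.5% DMSO. PPP2R4 mRNA by qRT-PCR, normalized to three endogenous control genes.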

[10] = read-out: Phosphatase and tensin (PTEN), PTEN (gene 5728); test: LTEA_HepaRG_PTEN: Life Technologies and Expression Analysis (LTEA) Assay for Phosphatase and tensin (PTEN) using HepaRG (AID 2283523)
Method in brief: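 HepaRG cells, 48 h after plating, exposed in duplicate for 48 h in serum-free induction medium to 8 half-log concentrations up to 100 uM (0.5% DMSO). PTEN mRNA by qRT-PCR, normalized to ACTB, GAPDH, POLR2A; bidirectional fit versus DMSO.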

[11] = read-out: solute carrier (SLC22A1), SLC22A1 (gene 6580); test: LTEA_HepaRG_SLC22A1: Life Technologies and Expression Analysis (LTEA) Assay for solute carrier (SLC22A1) using HepaRG (AID 2283524)
Method in brief: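 Differentiated human HepaRG cells in serum-free induction medium, exposed 48 h in duplicate to 8-point half-log series from 100 µM top in 0.5% DMSO. SLC22A1 mRNA by TaqMan qRT-PCR normalized to ACTB, GAPDH, POLR2A; bidirectional fit versus DMSO.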

[12] = read-out: Pyruvate Dehydrogenase Kinase 4 (PDK4), PDK4 (gene 5166); test: LTEA_HepaRG_PDK4: Life Technologies and Expression Analysis (LTEA) Assay for Pyruvate Dehydrogenase Kinase 4 (PDK4) using HepaRG (AID 2283525)
Method in brief: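 HepaRG cells plated 48 h, then switched to serum-free induction medium and exposed in duplicate for 48 h to 8 half-log concentrations from 100 uM in 0.5% DMSO. PDK4 mRNA measured by qRT-PCR, normalized to ACTB, GAPDH and POLR2A; bidirectional fit versus DMSO.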

[13] = read-out: NAD(P)H dehydrogenase [quinone] 1 (NQO1), NQO1 (gene 1728); test: LTEA_HepaRG_NQO1: Life Technologies and Expression Analysis (LTEA) Assay for NAD(P)H dehydrogenase [quinone] 1 (NQO1) using HepaRG (AID 2283526)
Method in brief: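 Human HepaRG hepatic cells received chemicals for 48 h in serum-free induction medium with 0.5% DMSO, up to 100 uM. Expression was assessed by TaqMan qRT-PCR against housekeeping controls and fitted bidirectionally against DMSO.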

[14] = read-out: Nuclear factor erythroid 2-related factor 2 (Homo sapiens) (UniProt Q16236); test: LTEA_HepaRG_NFE2L2: Life Technologies and Expression Analysis (LTEA) Assay for Nuclear factor erythroid 2-related factor 2 (NFE2L2) Transcription Factor using HepaRG (AID 2283527);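 note: TaqMan qRT-PCR transcript level normalised to ACTB GAPDH and POLR2A housekeeping genes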
Method in brief: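 Differentiated human HepaRG cells, serum-free induction medium, exposed 48 h in duplicate to eight half-log concentrations up to 100 uM in 0.5% DMSO. NFE2L2 mRNA by Fluidigm TaqMan qRT-PCR, normalised to ACTB, GAPDH, POLR2A; bidirectional change versus DMSO.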

[15] = read-out: succinate dehydrogenase complex iron sulfur subunit B (SDHB), SDHB (gene 6390); test: LTEA_HepaRG_SDHB: Life Technologies and Expression Analysis (LTEA) Assay for succinate dehydrogenase complex iron sulfur subunit B (SDHB) using HepaRG (AID 2283528)
Method in brief: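 HepaRG cells (~100,000/well, plated 48 h) exposed in duplicate for 48 h in serum-free induction medium to 8-point half-log series from 100 uM in 0.5% DMSO; mRNA by qRT-PCR normalised to ACTB, GAPDH, POLR2A; bidirectional fit versus DMSO.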

[16] = read-out: Signal transducer and activator of transcription 3 (Homo sapiens) (UniProt P40763); test: LTEA_HepaRG_STAT3: Life Technologies and Expression Analysis (LTEA) Assay for Signal transducer and activator of transcription (STAT3) using HepaRG (AID 2283529)
Method in brief: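 Differentiated HepaRG cells, serum-free induction medium, dosed 48 h in duplicate, 8 half-log concentrations from 100 uM in 0.5% DMSO. STAT3 mRNA by qRT-PCR, normalised to ACTB, GAPDH, POLR2A; bidirectional fit versus DMSO.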

[17] = read-out: solute carrier (SLCO1B1), SLCO1B1 (gene 10599); test: LTEA_HepaRG_SLCO1B1: Life Technologies and Expression Analysis (LTEA) Assay for solute carrier (SLCO1B1) using HepaRG (AID 2283530)
Method in brief: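 Gain or loss of SLCO1B1 mRNA is fitted against the 0.5% DMSO vehicle in human HepaRG liver cells treated 48 h at up to 100 uM in half-log steps. Expression comes from qRT-PCR normalized to endogenous controls.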

[18] = read-out: sulfotransferase 2A1 (SULT2A1), SULT2A1 (gene 6822); test: LTEA_HepaRG_SULT2A1: Life Technologies and Expression Analysis (LTEA) Assay for sulfotransferase 2A1 (SULT2A1) using HepaRG (AID 2283531)
Method in brief: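 Cells were plated and cultured 48 h, switched to serum-free induction medium, then dosed in duplicate for 48 h (8 concentrations, max 100 uM). RNA was isolated and SULT2A1 expression measured by qRT-PCR; gain or loss of signal fitted relative to DMSO.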

[19] = read-out: Transforming Growth Factor (TGFA), TGFA (gene 7039); test: LTEA_HepaRG_TGFA: Life Technologies and Expression Analysis (LTEA) Assay for Transforming Growth Factor (TGFA) using HepaRG (AID 2283532)
Method in brief: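 Differentiated HepaRG cells exposed 48 hours in serum-free induction medium, 0.5% DMSO vehicle, 8-point half-log series from 100 uM, in duplicate. TGFA mRNA by TaqMan qRT-PCR, normalised to ACTB, GAPDH, POLR2A; bidirectional fit versus DMSO.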

[20] = read-out: Transforming Growth Factor (TGFB1), TGFB1 (gene 7040); test: LTEA_HepaRG_TGFB1: Life Technologies and Expression Analysis (LTEA) Assay for Transforming Growth Factor (TGFB1) Transporter using HepaRG (AID 2283533)
Method in brief: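 Expression change of TGFB1 in human HepaRG cells is measured after a 48 h chemical exposure, up to 100 uM in 0.5% DMSO vehicle. Curves are fitted in both directions relative to the DMSO baseline.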

Measured: AC50

Sequence of Signal transducer and activator of transcription 3 (Homo sapiens) (P40763 whole entry, looked up): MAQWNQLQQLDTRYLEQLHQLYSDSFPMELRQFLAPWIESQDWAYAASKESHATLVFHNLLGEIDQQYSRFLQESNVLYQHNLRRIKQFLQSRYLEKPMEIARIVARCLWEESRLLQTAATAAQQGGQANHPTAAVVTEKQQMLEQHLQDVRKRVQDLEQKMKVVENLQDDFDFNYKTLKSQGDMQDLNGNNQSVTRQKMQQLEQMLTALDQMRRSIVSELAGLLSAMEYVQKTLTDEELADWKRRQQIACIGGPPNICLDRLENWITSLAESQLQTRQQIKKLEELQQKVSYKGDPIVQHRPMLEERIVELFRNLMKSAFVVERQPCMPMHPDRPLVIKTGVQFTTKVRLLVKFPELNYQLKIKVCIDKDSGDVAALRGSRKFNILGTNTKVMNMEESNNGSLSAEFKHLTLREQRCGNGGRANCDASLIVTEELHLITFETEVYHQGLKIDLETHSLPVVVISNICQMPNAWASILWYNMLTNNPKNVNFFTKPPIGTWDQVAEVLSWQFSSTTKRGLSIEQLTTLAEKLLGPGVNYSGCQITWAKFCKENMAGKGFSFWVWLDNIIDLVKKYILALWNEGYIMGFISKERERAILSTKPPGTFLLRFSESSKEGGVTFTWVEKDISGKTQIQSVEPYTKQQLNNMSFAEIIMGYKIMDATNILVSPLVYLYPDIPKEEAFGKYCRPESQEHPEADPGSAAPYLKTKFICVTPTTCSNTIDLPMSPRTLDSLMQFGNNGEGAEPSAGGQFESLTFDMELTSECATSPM
Sequence of Nuclear factor NF-kappa-B p105 subunit (Homo sapiens) (P19838 whole entry, looked up): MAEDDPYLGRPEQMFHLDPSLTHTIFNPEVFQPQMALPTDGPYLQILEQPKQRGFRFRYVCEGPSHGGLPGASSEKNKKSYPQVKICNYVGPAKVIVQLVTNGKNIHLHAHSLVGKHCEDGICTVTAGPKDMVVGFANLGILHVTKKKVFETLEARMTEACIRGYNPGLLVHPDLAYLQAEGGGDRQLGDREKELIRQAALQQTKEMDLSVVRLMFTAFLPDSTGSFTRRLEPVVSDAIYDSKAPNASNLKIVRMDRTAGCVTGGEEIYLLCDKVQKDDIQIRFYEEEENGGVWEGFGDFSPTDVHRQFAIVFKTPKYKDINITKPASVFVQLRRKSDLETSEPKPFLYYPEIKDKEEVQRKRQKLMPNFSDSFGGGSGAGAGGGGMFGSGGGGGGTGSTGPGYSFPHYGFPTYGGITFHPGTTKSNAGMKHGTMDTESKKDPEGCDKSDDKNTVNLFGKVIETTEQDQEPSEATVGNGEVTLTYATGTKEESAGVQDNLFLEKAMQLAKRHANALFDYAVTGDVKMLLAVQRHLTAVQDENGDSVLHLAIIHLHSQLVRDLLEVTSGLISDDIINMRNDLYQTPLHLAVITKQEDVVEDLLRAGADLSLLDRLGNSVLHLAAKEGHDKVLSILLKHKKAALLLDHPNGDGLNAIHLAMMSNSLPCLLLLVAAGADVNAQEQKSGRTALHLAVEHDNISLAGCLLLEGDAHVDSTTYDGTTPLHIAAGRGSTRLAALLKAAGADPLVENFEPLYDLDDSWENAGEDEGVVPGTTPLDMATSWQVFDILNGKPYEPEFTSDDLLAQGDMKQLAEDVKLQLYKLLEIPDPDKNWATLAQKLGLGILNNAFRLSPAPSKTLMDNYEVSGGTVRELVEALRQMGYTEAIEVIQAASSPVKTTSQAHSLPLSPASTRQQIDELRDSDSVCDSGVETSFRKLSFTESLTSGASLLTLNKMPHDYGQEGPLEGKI
Sequence of Nuclear factor erythroid 2-related factor 2 (Homo sapiens) (Q16236 whole entry, looked up): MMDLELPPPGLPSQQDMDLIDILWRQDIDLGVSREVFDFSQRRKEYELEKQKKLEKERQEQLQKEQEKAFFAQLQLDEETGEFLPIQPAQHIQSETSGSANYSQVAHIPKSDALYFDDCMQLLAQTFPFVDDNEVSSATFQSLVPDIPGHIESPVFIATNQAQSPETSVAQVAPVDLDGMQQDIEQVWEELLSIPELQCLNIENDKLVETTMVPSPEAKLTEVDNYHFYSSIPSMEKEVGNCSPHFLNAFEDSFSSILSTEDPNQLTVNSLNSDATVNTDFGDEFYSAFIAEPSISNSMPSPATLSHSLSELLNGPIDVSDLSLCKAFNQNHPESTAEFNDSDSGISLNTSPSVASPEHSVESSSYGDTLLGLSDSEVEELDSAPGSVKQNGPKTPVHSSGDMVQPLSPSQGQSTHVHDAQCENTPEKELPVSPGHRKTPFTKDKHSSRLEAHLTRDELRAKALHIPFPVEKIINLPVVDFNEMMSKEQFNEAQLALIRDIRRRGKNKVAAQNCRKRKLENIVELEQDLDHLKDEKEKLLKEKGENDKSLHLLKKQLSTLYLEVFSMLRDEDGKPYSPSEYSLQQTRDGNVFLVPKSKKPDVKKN

c1ccc2c(c1)oc1ccccc12
inactive: all assays above

Clc1ccccc1Cl
not listed: [17]
inactive: all other assays above

Nc1ccc([N+](=O)[O-])cc1
not listed: [9]
inactive: all other assays above

CO[C@@H]1[C@H](OC(=O)NC(=O)CCl)CC[C@]2(CO2)[C@H]1[C@@]1(C)O[C@@H]1CC=C(C)C
not listed: [17]
inactive: all other assays above

CN(C)C(=O)Nc1ccc(Cl)cc1
not listed: [9] | [17]
inactive: all other assays above

Oc1ccccc1Cl
not listed: [8]
inactive: all other assays above

c1ccc2c(c1)-c1cccc3cccc-2c13
active: [7] 50 µM
not listed: [9] | [17]
inactive: all other assays above

C1=Cc2cccc3cccc1c23
not listed: [8]
inactive: all other assays above

CCOC(=O)[C@]1(c2ccccc2)Oc2ccccc2[C@@H]1N
active: [1] 77.3 µM | [2] 50 µM | [4] 92.9 µM | [5] 89.5 µM | [6] 72.8 µM | [7] 62.5 µM | [11] 84.2 µM | [12] 71.2 µM | [17] 90.6 µM | [18] 93.2 µM | [19] 70.9 µM
inactive: [3] | [9] | [10] | [13] | [14] | [15] | [16] | [20]

CCCCCOC(=O)c1ccccc1C(=O)OCCCCC
not listed: [8]
inactive: all other assays above

CC(C)(OOC(C)(C)c1ccccc1)c1ccccc1
not listed: [17]
inactive: all other assays above

CCCCC(CC)COC(=O)c1ccc(C(=O)OCC(CC)CCCC)c(C(=O)OCC(CC)CCCC)c1 (stereo unspecified)
not listed: [17]
inactive: all other assays above

N#CC(Br)(Br)C(N)=O
not listed: [8]
inactive: all other assays above
